From the supplement of paper PMC6555819

Legend:
Assay in all cases: PBM binding z-score (relative to random genomic background probes); higher = stronger binding; sequences stand for … in GC…GCGATTGACAGCGTAGAATGAAGG
[1] = tested on: RARb homodimer (NR concentration 270 nM)
Outline: (§1)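 Regression normalization was applied to scanned fluorescence from custom Agilent 4×180K protein-binding microarrays. Before scanning, arrays were incubated 1 h with ligand-free nuclear receptor dimers, and binding was detected with antibodies against each partner (one per run). Binding z-scores use the random background probes as reference.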

[2] = tested on: RARg:RXRa (NR concentration 270 nM, RXRa partner concentration 90 nM)
Outline: as §1

[3] = tested on: RARg homodimer (NR concentration 270 nM)
Outline: as §1

[4] = tested on: RXRa DBDmut IVT, anti-RXR (DBD mutation: RXRa K156A/R161A, NR concentration 90 nM)
Outline: as §1

[5] = tested on: RXRa homodimer (NR concentration 180 nM)
Outline: as §1

[6] = tested on: THRa:RXRa (NR concentration 90 nM, RXRa partner concentration 90 nM)
Outline: as §1

[7] = tested on: THRa homodimer (NR concentration 90 nM)
Outline: as §1

[8] = tested on: VDR homodimer (NR concentration 270 nM)
Outline: as §1

Sequence | PBM binding z-score [1] | PBM binding z-score [2] | PBM binding z-score [3] | PBM binding z-score [4] | PBM binding z-score [5] | PBM binding z-score [6] | PBM binding z-score [7] | PBM binding z-score [8]
ATACCAAGGTGATCGTTAGGTCGTTGATACTAAC | 1.02 | 0.983 | 0.72 | 0.203 | 0.459 | 2.26 | 1.49 | 0.472
CAGCCTACGTCAGGGCCAGTATAGGAGGAACGTT | -0.0418 | -0.371 | -0.021 | -0.885 | -0.169 | -0.415 | -0.292 | -0.285
TTACCAAGGTGAGCTAAGGTCGTTGATCCAACTC | 1.72 | 1.56 | 1.15 | -0.158 | 1.65 | 4.71 | 2.41 | 1.29
TCGAGTAGGTTAGGAGCATTCAGAATGGCGTCGA | -0.383 | -0.196 | -0.317 | -0.149 | 0.0721 | -0.459 | -0.881 | -0.161
TCATATAGGTAAAGATGAAAGTCGAACGATATGA | -0.846 | 0.547 | 0.586 | 0.337 | 0.56 | -0.225 | -1.11 | -0.391
TAGCCTAGGTCATTGGGCCGGTATAGTACGCATC | 2.86 | 3.58 | 4.08 | 0.933 | 2.62 | 2.67 | 0.961 | 1.35
CCTACTGGGCCAGGGTCATTGATCAGTCAAAGCA | 2.52 | 3.5 | 2.02 | 0.154 | 3.7 | 2.7 | 0.841 | 2.48
TCTTGTAGATCAAAGATTAAGAAAGCCGAAGCCT | -1.12 | 0.0193 | -0.33 | 0.517 | 0.241 | -0.201 | -0.962 | -0.417
TGAATGCGGTTAAAGATCAGGGAACGTGGCGTCG | -0.707 | -0.0436 | -0.136 | -0.853 | 0.338 | -0.164 | -0.454 | -0.55
CCTCGGAGGACAGAAGGCCAGAGCTGTCCGCTTT | 0.275 | -0.112 | 0.0875 | -0.346 | -0.765 | 0.0492 | -0.927 | -0.212
TTACCAAGGTGAAAGGTCGATGATGCACGCCTTG | 2.3 | 3.83 | 2.15 | -0.254 | 4.5 | 3.04 | 0.568 | 0.119
TATACAGGGTCAAAGGCCTGAGTACGAATGTCGA | 3.17 | 5.49 | 4.87 | 2.89 | 6.3 | 3.28 | 0.678 | 3.41
AATTACGGGTCAACGAGGTTATAGCACGCGTATA | 3.63 | 5.71 | 4.88 | 2.47 | 6.2 | 4.18 | 1.16 | 4.13
TCTTGTAGATCAAAGGTTAAGTAAGCCGAAGCCT | 1.76 | 2.18 | 1.14 | 0.911 | 3.27 | 1.92 | -0.293 | -0.446
TCTTGTAGACCAACAGGAGGTTAAGAAAGATCGA | 0.694 | 0.411 | 0.151 | 0.322 | 0.799 | 0.789 | -0.614 | -0.388
CTCGAACGGTCGGTTGAGGTGAGTATACGGATAA | 0.411 | 0.215 | 0.464 | -0.356 | -0.11 | 3.27 | 0.822 | -0.341
CGAACTAGGTCGTTGACAGGACAGTGAATAGTAA | 0.711 | 1.6 | 1.2 | 1.18 | 0.488 | 1.33 | 0.0428 | 0.716
GCTGCTAGGTCAACTGATGATCAGCTAAAGCTCG | 3.3 | 4.46 | 5.15 | 1.46 | 2.75 | 2.85 | 0.808 | -0.0271
